Most compounds without a hit are left out; they make up all but 14% or so of the library.
Pf growth 48h: Primary qHTS for delayed death inhibitors of the malarial parasite plastid, 48 hour incubation | hit rate 5.9% among 310,000 | P. falciparum luciferase growth in erythrocytes, 48 h | Potency, µM (highest dose often 28.7 µM), for the others: at the top dose activity change, negative = inhibition, most hits filed as inhibitors; further: potency means the concentration at half of the fitted maximal effect; on the % scale 0 is the no-effect control and ±100 the full control effect
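Firefly luciferase activity from engineered P. falciparum reports growth; inhibitors lower the luminescent signal. Cultures contained 2% hematocrit erythrocytes at 0.1% final parasitemia.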
HCMV antiviral: qHTS Assay for inhibitors of the human cytomegalovirus (HCMV); HFF cells, HCMV-luciferase reporter, 72 h; active compounds read low; activity change, negative = inhibition, % at 57.5 µM; hit rate 4.5% among 410,000; in the data active means activity change below about -60%; inconclusive means no clear call, values can overlap the other calls; inactive means above about -39%; further: on the % scale 0 is the no-effect control and ±100 the full control effect
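Luciferase read-out from HCMV-luciferase-infected HFFs (MOI 1 PFU/cell) 72 h post infection at 37C; compounds added after 16 h cell attachment; activity normalized between buffer-only basal and Salinomycin (10uM) inhibitor controls.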
Marburg entry inh: qHTS for inhibitors of binding or entry into cells for Marburg Virus | hit rate 1.8% among 300,000 | Marburg virus pseudotyped entry inhibition, cell reporter | AID 540276, 2011 | Potency, µM (series often up to 37.8 µM), for the others: at the top dose activity change, negative = inhibition, hits mostly inhibitors; calls by dose curve; tested in HEK293 cells; further: potency means the concentration at half of the fitted maximal effect; on the % scale 0 is the no-effect control and ±100 the full control effect
Pf growth 96h: Primary qHTS for delayed death inhibitors of the malarial parasite plastid, 96 hour incubation; P. falciparum luciferase reporter growth, 96 h; Potency, µM (titrated, usually from 28.7 µM), inactives show at the highest dose activity change, negative = inhibition, actives largely listed as inhibitors; hit rate 6.9% among 320,000; further: potency means the concentration at half of the fitted maximal effect; on the % scale 0 is the no-effect control and ±100 the full control effect
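Readout is luminescence from an integrated firefly luciferase in P. falciparum. Red cells, 2% hematocrit and 0.05% parasitemia final, were cultured with compound through two parasite generations (96 hours) at 37 C, 5% CO2.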
LASV entry inh: qHTS for Inhibitors of binding or entry into cells for Lassa Virus; Lassa virus pseudotype entry inhibition, cell reporter; Potency, µM (doses to about 37.9 µM), inactives show top-dose activity change, negative = inhibition, usual class: inhibitors; hit rate 1.2% among 300,000; AID 540256, 2011; calls by dose curve; tested in HEK293 cells; further: potency means the concentration at half of the fitted maximal effect; on the % scale 0 is the no-effect control and ±100 the full control effect; nearly all actives have a fitted effect of over 50% in size
HCV inh: qHTS Assay for Inhibitors of Hepatitis C Virus (HCV) | Potency, µM (titrated, usually from 41.8 µM), for inactives: top-dose activity change, negative = inhibition, most hits filed as inhibitors | Huh7.5.1 HCVcc-Cre infection, luciferase reporter, 44 h | hit rate 3.4% among 340,000; further: potency means the concentration at half of the fitted maximal effect; on the % scale 0 is the no-effect control and ±100 the full control effect
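Seed cells (1,000/well) for 4 h; treat with compound and infect with HCVcc-Cre, moi about 0.5. Incubate 44 h, then detect luciferase activity.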
HCV confirm: qHTS Assay for Inhibitors of Hepatitis C Virus (HCV): Confirmation Assay for Cherry-picked Compounds; Potency, µM (top dose mostly 41.8 µM), without a hit: at the highest dose activity, negative = inhibition, usual class: inhibitors; AID 720575, 2013; HCVcc-Cre infectious virus cell assay, luciferase, inhibition; hit rate 78% among 640; shares compounds with HCV inh; further: potency means the concentration at half of the fitted maximal effect; nearly all actives have a fitted effect of over 80% in size
HCV host tox: qHTS Assay for Inhibitors of Hepatitis C Virus (HCV): Cytotoxicity Counterscreen for Cherry-picked Compounds. shares compounds with HCV inh. HCV host cell line cytotoxicity counterscreen. Potency, µM (titrated, usually from 41.8 µM), without a hit: top-dose activity change, negative = cytotoxicity, actives largely listed as inhibitors. hit rate 22% among 640;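 further: potency means the concentration at half of the fitted maximal effect; 44 h compound exposure; on the % scale 0 is the no-effect control and ±100 the full control effect; nearly all actives have a fitted effect of over 55% in size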
* = called active by the depositor; ? = inconclusive; nt = not tested or not shown; [ ] = dose if it differs, or a comment. Unless noted, the call rests on the fitted dose curve; in most records, active means well fitted curve in the direction sought with a large enough effect; inconclusive means small, poorly fitted or top-dose-only effect, or another doubt; inactive means no such curve, though single readings can be large; an effect the other way counts as inactive or inconclusive.

SMILES	Pf growth 48h	HCMV antiviral	Marburg entry inh	Pf growth 96h	LASV entry inh	HCV inh	HCV confirm	HCV host tox
O=C(Nc1ccc([N+](=O)[O-])cc1)Nc1ccc(OC(F)F)c(Cl)c1	1.9µM*	-101*	?	-15%	15µM*	?	7µM*	8.9µM*
CCOC(=O)c1c(-c2ccccc2)oc2ccc(O)cc12	51%	-1	nt	65%	nt	2.8µM*	14µM*	-30%
COc1ccc(/C=C/C(=O)Nc2cccc(S(=O)(=O)NC3=NCCCCC3)c2)cc1OC	?	-16	nt	?	nt	6.3µM*	20µM*	?
O=c1[nH]c2cc3c(cc2cc1CN(Cc1nnnn1CC1CCCO1)C1CCCCC1)OCO3 (stereo not given)	?	69	15%	-13%	2%	-4%	nt	nt
Oc1c(N=Nc2ccccn2)ccc2ccccc12	?	-101*	4µM*	8.3µM*	1.6µM*	2.5µM*	18µM*	?
CN1CCN(C(=S)Nc2ccc(Oc3ccccc3)cc2)CC1	12%	-33	9%[46.1 µM]	?	-9%[46.1 µM]	-21%	nt	nt
O=C(Nc1ccc(CN2CCS(=O)(=O)CC2)cc1)c1ccc(C(F)(F)F)cc1	?	-61*	?	?	-29%	5.6µM*	5µM*	13µM*
c1ccc(CSc2nnc(-c3c[nH]c4ccccc34)o2)cc1	42%	15	-3%	13%	-1%	-16%	nt	nt
Cn1c(=O)c2c(nc(SCC(=O)NCc3ccc4c(c3)OCO4)n2Cc2ccc(Cl)cc2)n(C)c1=O	9.3µM*	-22	11%	-10%	1%	2.5µM*	3.5µM*	20%
CC(=O)N(C1CC(C)C(C#N)(C#N)C1(C#N)C#N)N(C)C (stereo not given)	0%	101	?	9%	-6%	6.3µM*	-24%	25%
CCCCn1c(N)c(N(CC(C)C)C(=O)C2CCN(C(=O)c3ccc(F)cc3)CC2)c(=O)[nH]c1=O	-4%	6	-19%[46.1 µM]	?	6%[46.1 µM]	10%	nt	nt
COc1ccc(CNC(=O)Cn2c(=O)oc3ccccc32)cc1OC	-24%	-8	4%	nt	-1%	-4%	nt	nt
CCN(CC)c1ncnc2c1ncn2[C@H]1CN(Cc2ccccc2)C[C@@H](COC(C)=O)O1	nt	11	nt	nt	nt	nt	nt	nt
CC(C)Oc1ccccc1/C=N/NC(=O)c1ccc(F)cc1	16%	14	?	-7%	?	7.9µM*	?	-10%
CNc1ccc(Br)cc(C(=O)/C=C/c2cc(OC)ccc2OC)c1=O	?	-102*	?	-104%	?	5µM*	?	-27%
CCOC(=O)c1cccc(NC(=O)c2cc3sccc3n2C)c1	116%	109	10%	nt	-7%	3.2µM*	25µM*	-29%
COc1ccc(CCn2c(=O)c3ccccc3n(CC(=O)Nc3cccc(C)c3)c2=O)cc1OC	nt	5	8%[46.1 µM]	nt	-5%[46.1 µM]	nt	nt	nt
CCCCN(C(=O)c1ccccc1Br)C(c1ccc(OC)cc1)c1nc2ccccc2[nH]1 (stereo not given)	nt	27	nt	nt	nt	nt	nt	nt
Cc1ccc(COC(=O)c2cccc(S(=O)(=O)N3CCCCCC3)c2)cc1	?	4	?	?	?	10%	nt	nt
CCOC(=O)N1CCC(NC(=O)CCc2c(C)nc3c(c(C)nn3C(C)(C)C)c2C)CC1	12µM*	-73*	?	57%	?	5.6µM*	13µM*	?
Cc1sc(NC(=O)Cc2ccc3c(c2)OCO3)nc1-c1ccc2c(c1)CCN2C(=O)c1ccc(F)cc1	9.3µM*	-35	?	5%	?	1.3µM*	7.9µM*	-21%
O=c1c(-c2ccc(O)cc2)coc2cc(O)cc(O)c12	121%	72	?	178%	?	0.89µM*	-7%	-4%
c1ccc(CN2CCC3(CC2)Nc2ccccc2CO3)cc1	18%	0	-19%	nt	-1%	-3%	nt	nt
Cc1ccc(-n2c(SCC(=O)Nc3ccc(N4CCOCC4)cc3)nc3ccccc3c2=O)cc1	?	?	?	9%	-8%	?	?	15%
O=[N+]([O-])c1cccc2ccc(/C=C/c3ccc(F)cc3)nc12	?	2	1%	-79%	16%	1µM*	3.1µM*	-21%
SMILES	Pf growth 48h	HCMV antiviral	Marburg entry inh	Pf growth 96h	LASV entry inh	HCV inh	HCV confirm	HCV host tox
CCCCn1c(SCn2nnc3ccccc3c2=O)nc2cc(S(N)(=O)=O)ccc21	?	-36	1%	nt	-4%	?	0.0011µM*	-3%
CCOC(=O)[C@H]1[C@H]2COc3ccc(OC)cc3[C@@H]2N2C(=O)c3cc(F)c(F)cc3NC(=O)[C@@]12C	?	-19	nt	?	nt	-9%	nt	nt
NS(=O)(=O)c1ccc(CCNc2nc3c(-c4cccc(F)c4)nnn3c3ccccc23)cc1	-14%	6	1%	-12%	?	1.4µM*	7µM*	-16%
CCOc1ccc(C(=O)Nc2cccc3cccnc23)cc1	4%	3	14%	0%	-17%	10%	nt	nt
COc1ccc(CCNC(=O)CCN2C(=O)c3ccccc3C2=O)cc1OC	-16%	nt	nt	27%	nt	nt	nt	nt
COc1ccc([N+](=O)[O-])cc1NC(=O)CSc1ccc2ccccc2c1	-6%	?	-17%	?	-10%	?	13µM*	?
CC1(C)C2CC[C@]1(C)[C@@H](O)C2	-6%	nt	nt	-23%	nt	nt	nt	nt
CC(=O)Nc1ccc(NC2=C(Cl)C(=O)c3ccccc3C2=O)cc1	0%	-101*	?	18%	?	3.2µM*	25µM*	22µM*
CCN(CC)S(=O)(=O)c1cccc(C(=O)Nc2cccc(C)c2)c1	nt	4	15%	106%	-15%	?	nt	nt
Cn1ncc2c(NCCc3ccccc3)nc(Cl)nc21	nt	7	-14%	nt	-15%	?	25µM*	-7%
CCOC(=O)C1=C(CC)Nc2ccccc2N=C1NC(=O)c1oc2ccccc2c1C	?	69	?	?	?	?	13µM*	2%
O=[N+]([O-])c1ccc(CN2[C@H](COCc3ccccc3)[C@@H](N3CCCC3)CS2(=O)=O)cc1	nt	-6	nt	nt	-3%[46.1 µM]	nt	nt	nt
